As a reminder, the inhibition is the change of the read-out against control, counted positive when it falls.

Here are results for 71 molecules from ChEMBL document CHEMBL4808148, “HDAC6 screening dataset using tau-based substrate in an enzymatic assay yields selective inhibitors and activators” (2021).

About 150 (2.7%) of roughly 5,600 compounds showed an effect of 50% or more. The list comes from a sample in which strong results are over-represented; it also holds similar structures and randomly drawn compounds.

This test addresses T1, Protein deacetylase HDAC6 (Homo sapiens) (UniProt Q9UBN7).
T1 sequence (whole entry): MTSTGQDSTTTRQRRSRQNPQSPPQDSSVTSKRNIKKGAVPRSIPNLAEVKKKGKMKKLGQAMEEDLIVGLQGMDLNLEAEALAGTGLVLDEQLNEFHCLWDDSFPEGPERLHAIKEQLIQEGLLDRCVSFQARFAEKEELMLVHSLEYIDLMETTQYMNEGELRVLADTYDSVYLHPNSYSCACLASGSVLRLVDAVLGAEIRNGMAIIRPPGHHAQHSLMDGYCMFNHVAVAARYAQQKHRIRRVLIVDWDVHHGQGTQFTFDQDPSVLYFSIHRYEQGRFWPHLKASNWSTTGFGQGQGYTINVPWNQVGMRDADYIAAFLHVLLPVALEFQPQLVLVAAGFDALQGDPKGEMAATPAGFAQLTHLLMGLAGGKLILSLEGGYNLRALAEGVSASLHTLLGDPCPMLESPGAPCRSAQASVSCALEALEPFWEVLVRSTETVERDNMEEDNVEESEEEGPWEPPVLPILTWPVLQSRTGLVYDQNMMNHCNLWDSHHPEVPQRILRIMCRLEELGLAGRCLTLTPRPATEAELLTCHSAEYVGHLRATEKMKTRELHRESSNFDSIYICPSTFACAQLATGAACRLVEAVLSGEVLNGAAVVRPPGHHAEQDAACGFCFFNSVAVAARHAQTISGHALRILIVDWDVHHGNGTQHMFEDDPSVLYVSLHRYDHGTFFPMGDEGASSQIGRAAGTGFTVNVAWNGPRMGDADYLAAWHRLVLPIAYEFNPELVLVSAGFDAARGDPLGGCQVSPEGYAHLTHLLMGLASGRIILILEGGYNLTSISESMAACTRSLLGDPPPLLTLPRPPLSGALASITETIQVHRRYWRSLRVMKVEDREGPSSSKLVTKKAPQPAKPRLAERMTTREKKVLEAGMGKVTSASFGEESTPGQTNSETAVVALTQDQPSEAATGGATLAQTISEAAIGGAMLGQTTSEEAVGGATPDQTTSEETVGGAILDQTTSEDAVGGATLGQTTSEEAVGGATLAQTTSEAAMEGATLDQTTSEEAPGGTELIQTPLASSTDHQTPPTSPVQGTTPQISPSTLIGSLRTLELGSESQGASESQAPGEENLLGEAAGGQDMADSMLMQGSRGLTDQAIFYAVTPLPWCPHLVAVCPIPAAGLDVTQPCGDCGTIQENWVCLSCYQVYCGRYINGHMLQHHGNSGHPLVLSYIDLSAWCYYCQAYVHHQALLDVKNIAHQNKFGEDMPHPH
The note with it: at 10 µM.
Take `COc1ccc(C2CC(c3ccccc3)=NN2c2ccc(S(N)(=O)=O)cc2)cc1` (stereo unspecified): the inhibition was -2.13%.

With `O=C(c1ccc2c(c1)OCO2)N1CCCCC1`, the inhibition was -4.9%.

In the case of `CC(=O)Nc1ccc(C(=O)O)cc1`, the inhibition is -3.9%.

Regarding `CC(=O)N[C@H]1[C@H]([C@H](O)[C@H](O)CO)O[C@](O)(C(=O)O)C[C@@H]1O`, the inhibition turned out to be -7.16%.

Turning to `CCCCn1ccc(N2CCC(c3ccccc3)CC2)c(Cl)c1=O`, the inhibition came to 42.8%.

Take `FC(F)(F)c1cc(NC(=S)Nc2ccc(Br)cc2-c2nnn[nH]2)cc(C(F)(F)F)c1`: the inhibition was 67.5%.

In the case of `CC(C)[C@H](C(=O)Nc1ccc(C(=O)NO)cc1)c1ccccc1`, the inhibition turned out to be 98%.

With `O=C(O)CCCc1ccccc1`, the inhibition amounted to -4.8%.

Take `C/C(O)=C(\C#N)C(=O)Nc1ccc(C(F)(F)F)cc1`: the inhibition turned out to be 98.6%.

Consider `COCCOCCOc1ccc(C2=N[C@@](C)(C(=O)O)CS2)c(O)c1`, for which the inhibition is -6.58%.

As to `O=C(O)c1ccc2nc(-c3cc(Cl)cc(Cl)c3)oc2c1`, the inhibition came to 99.2%.

Turning to `O=C(O)c1ccc(CN2CCC(CN[C@@H]3C[C@H]3c3ccccc3)CC2)cc1`, the inhibition was 8.19%.

With `Cc1cc(SCc2sc(-c3ccc(C(F)(F)F)cc3)nc2C)ccc1OCC(=O)O`, the inhibition is 3.31%.

As for `COc1cc2ncc(-c3ccccc3)nc2cc1OC`, the inhibition came to 97.5%.

For `Cc1n[nH]c2ccc(-c3cncc(OC[C@@H](N)Cc4ccccc4)c3)cc12`, the inhibition is -5.53%.

For the molecule `Cc1nccc2[nH]c(=O)ccc12`, the inhibition came out at -0.8%.

Turning to `c1ccc(-c2n[nH]c3c2oc2ccccc23)cc1`, the inhibition came out at 70.2%.

In the case of `C=C1/C(=C\C=C2/CCC[C@]3(C)[C@@H]([C@H](C)OCCC(C)(C)O)CC[C@@H]23)C[C@@H](O)C[C@@H]1O`, the inhibition is 1.22%.

Consider `CC(=O)OC1C[C@H]2C(C)(C)C(=O)C=C[C@]2(C)[C@H]2CC[C@@]3(C)[C@H](c4ccoc4)OC(=O)[C@H]4O[C@]43[C@]12C` (stereo partly specified), for which the inhibition worked out at -9.28%.

For `COc1ccc(CNC(=O)c2sc3nc(C)cc(C)c3c2N)cc1`, the inhibition is 13.2%.

`CCc1ccc(/C=C2/SC(=S)NC2=O)cc1`: the inhibition was 16.7%.

As to `Nc1ccc(S(=O)(=O)Nc2ccccn2)cc1`, the inhibition is 2.21%.

In the case of `CC(C)(C)C(O)/C=C/c1ccc2c(c1)OCO2` (stereo unspecified), the inhibition was 8.28%.

Turning to `Cc1ccc(OCCSc2ncccn2)c(Br)c1`, the inhibition came to 77.5%.

Take `N=C(N)NC(=N)Nc1cccc(Cl)c1`: the inhibition was -4.52%.

Consider `C#C[C@]1(OC(C)=O)CC[C@H]2[C@@H]3CCC4=C/C(=N/O)CC[C@@H]4[C@H]3CC[C@@]21CC`, for which the inhibition was determined as 5.83%.

In the case of `Cn1nc(-c2ccc(C(F)(F)F)cc2)nc2c(=O)n(C)c(=O)nc1-2`, the inhibition worked out at 82.8%.

Regarding `CC(C)c1ccc2oc3nc(N)c(C(=O)O)cc3c(=O)c2c1`, the inhibition is 99.5%.

Take `CCNC(=O)CC[C@@H](N)C(=O)O`: the inhibition was -3.08%.

Take `CO[C@H]1/C=C/O[C@@]2(C)Oc3c(C)c(O)c4c(O)c(cc(O)c4c3C2=O)NC(=O)/C(C)=C\C=C\C(C)[C@H](O)[C@@H](C)[C@@H](O)[C@@H](C)[C@H](OC(C)=O)[C@@H]1C` (stereo partly specified): the inhibition was 1.34%.

Turning to `OC[C@H]1O[C@@H](c2ccc(F)c(Cc3cc4ccccc4s3)c2)[C@H](O)[C@@H](O)[C@@H]1O`, the inhibition came out at -2.47%.

With `COc1cccc(OC)c1-c1cc(C(=O)NC2(C(=O)O)C3CC4CC(C3)CC2C4)nn1-c1ccnc2cc(Cl)ccc12` (stereo unspecified), the inhibition is 0.43%.

In the case of `O=C(O)CCn1c2c(c3ccccc31)C[C@H](NS(=O)(=O)c1ccc(F)cc1)CC2`, the inhibition turned out to be 0.51%.

In the case of `C1Cc2[nH]nc(-c3nn[nH]n3)c2C1`, the inhibition worked out at -4.01%.

For `CN[C@H](CC(C)C)C(=O)N[C@H]1C(=O)N[C@@H](CC(N)=O)C(=O)N[C@H]2C(=O)N[C@H]3C(=O)N[C@H](C(=O)N[C@H](C(=O)O)c4cc(O)cc(O)c4-c4cc3ccc4O)[C@H](O[C@H]3C[C@](C)(N)[C@@H](O)[C@H](C)O3)c3ccc(c(Cl)c3)Oc3cc2cc(c3O[C@@H]2O[C@H](CO)[C@@H](O)[C@H](O)[C@H]2O[C@H]2C[C@](C)(NCc3ccc(-c4ccc(Cl)cc4)cc3)[C@@H](O)[C@H](C)O2)Oc2ccc(cc2Cl)[C@H]1O`, the inhibition is 0.32%.

Take `CCCCNc1ncc2c(-c3ccc(CN4CCN(C)CC4)cc3)cn([C@H]3CC[C@H](O)CC3)c2n1`: the inhibition came to 5.61%.

Consider `N#Cc1cccc(C(=O)Nc2cc(-c3ccccc3)nn2-c2ccccc2)c1`, for which the inhibition is 12.2%.

As for `N=C(N)c1ccc(/N=N/Nc2ccc(C(=N)N)cc2)cc1`, the inhibition stood at -8.86%.

For `CC(=O)Nc1ncc([N+](=O)[O-])s1`, the inhibition came to -3.88%.

As to `COc1cccc(-c2ccc(NC(=O)C3=C(C(=O)O)CCC3)c(F)c2)c1`, the inhibition was determined as 94%.

Turning to `O=C(Nc1ccc2[nH]ccc2c1)c1ccccc1`, the inhibition was found to be 49.3%.

Take `Nc1n[nH]c2nc3ccccc3nc12`: the inhibition is 33.5%.

Take `N#CCC1(n2cc(-c3ncnc4[nH]ccc34)cn2)CN(C2CCN(C(=O)c3ccnc(C(F)(F)F)c3F)CC2)C1`: the inhibition was -4.32%.

For `Cc1c(-c2ccc(-c3ccccc3F)cc2)nc2ccc(F)cc2c1C(=O)O`, the inhibition was -2.53%.

On to `Cn1cc(C2=C(c3ccc(Cl)cc3Cl)C(=O)NC2=O)c2ccccc21`, for which the inhibition is -3.78%.

As for `O=C(O)CCCCCCCCC(=O)O`, the inhibition is 0.43%.

Regarding `O=C(Nc1ccc(F)cc1)N1CCc2ccccc2C1c1ccc(C(F)(F)F)cc1` (stereo unspecified), the inhibition was -5.96%.

For the molecule `Cc1ccc(S(=O)(=O)NCc2ccccc2)cc1`, the inhibition amounted to -1.3%.

Consider `CC(C)c1ccc(-c2cc(=O)c3ccccc3o2)cc1`, for which the inhibition was 77.3%.

As to `COc1ccc(-c2cc(=O)c3c(OC)c(OC)c(OC)c(OC)c3o2)cc1OC`, the inhibition was found to be -7.64%.

For `Nc1ccc(/N=N/c2ccccc2)c(N)n1`, the inhibition is 78.3%.

As to `Nc1ccc(C(=O)O)c(O)c1`, the inhibition was found to be -3.77%.

Regarding `COc1c(C)cnc(Cn2cc(C#CCC(C)(C)O)c3c(Cl)nc(N)nc32)c1C`, the inhibition was 0.42%.

Regarding `Cc1ncc(CO)c(/C=N/NC(=O)c2ccncc2)c1O`, the inhibition is -0.7%.

`CCN1C(=O)CNc2ncc(-c3ccc(-c4nc[nH]n4)nc3C)nc21`: the inhibition is 0.29%.

In the case of `O=c1c(-c2ccc(O)cc2)coc2c(C3OC(CO)C(O)C(O)C3O)c(O)ccc12` (stereo unspecified), the inhibition was -5.66%.

Turning to `COc1ccc(-c2oc3c(CC=C(C)C)c(O)cc(O)c3c(=O)c2O)cc1`, the inhibition is 6.17%.

With `COC[C@@H](c1ccc(C(F)(F)F)cc1)N1CCN(C2(C)CCN(C(=O)c3c(C)ncnc3C)CC2)C[C@@H]1C`, the inhibition was found to be 6.58%.

In the case of `COc1ccc(-c2cc(=O)c3c(O)cc(O)cc3o2)cc1O`, the inhibition is 52.3%.

With `COc1cc(C[C@@H](CO[C@@H]2O[C@H](CO)[C@@H](O)[C@H](O)[C@H]2O)[C@H](CO[C@@H]2O[C@H](CO)[C@@H](O)[C@H](O)[C@H]2O)Cc2ccc(O)c(OC)c2)ccc1O`, the inhibition is -3.26%.

Regarding `O=C(Nc1cccc2c(=O)cc(-c3nnn[nH]3)oc12)c1ccc(OCCCCc2ccccc2)cc1`, the inhibition was 2.83%.

Turning to `O=C(c1ccccc1)c1ccc2n1CCC2C(=O)O` (stereo unspecified), the inhibition was determined as 75.8%.

`N[C@@H](CC(=O)NO)C(=O)O`: the inhibition was -1.74%.

For `O=C(O)CN1CCN(CC(=O)O)CCN(CC(=O)O)CCN(CC(=O)O)CC1`, the inhibition is -2.86%.

`COc1ccc(-c2cc(=O)c3c(OC)c(OC)c(OC)c(OC)c3o2)cc1`: the inhibition is -4.13%.

Turning to `Cc1ccc(S(=O)(=O)OCC(=O)Nc2ccc(C(=O)O)c(O)c2)cc1`, the inhibition was -5.6%.

`Cc1sc(C)c(C(=O)NC2(c3ccc(C(=O)O)cc3)CC2)c1Cc1ccc(C(F)(F)F)cc1`: the inhibition was 3.37%.

For the molecule `CC(=O)Nc1ccc(CC(=O)O)cc1`, the inhibition was -5.64%.

Take `Cn1cc(C2=C(c3cn(CCCSC(=N)N)c4ccccc34)C(=O)NC2=O)c2ccccc21`: the inhibition stood at -0.14%.

For the molecule `Cc1ccc(C(=O)C(C)CN2CCCCC2)cc1` (stereo unspecified), the inhibition is 4.79%.

Take `CC[C@@H]1C[C@H](N(Cc2cc(C(F)(F)F)cc(C(F)(F)F)c2)C(C)=O)c2cc(C(F)(F)F)ccc2N1C(=O)OC(C)C`: the inhibition is 88.1%.
